Consider 17 compounds from PubChem BioAssay (NCATS).

Where “and” joins values, the source holds several entries; their conditions need not be identical. Identical values can stand only once. Results filed as inconclusive are left out. The source holds several records for some structures; these can differ, active in one and inactive in another. Calls of active or inactive are those of the source. Calls follow the shape of the dose curve; as a rule, active = well fitted curve in the direction sought with a large enough effect; inconclusive = small, poorly fitted or top-dose-only effect, or another doubt; inactive = no such curve, though single readings can be large; an effect the other way counts as inactive or inconclusive.

The nature of assay [1]: qHTS assay for measurement of the activity of small molecule inhibitors on Zika virus induced Caspase-3 activity in human iPSC derived neural progenitor cells (hNPCs) (AID 1224857). Also: nearly all actives have a fitted effect of over 65% in size. Also: potency is read from the fitted curve at half-maximal effect. In a few lines: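 Zika virus (2 FFU/cell) infection of human iPSC-derived NPCs, 6 h, following 1 h compound preincubation. Read-out: Caspase-Glo 3/7 luminescence.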
(qHTS replaces the single test concentration by a dilution series.)

Assay [2] in a line: qHTS assay for measurement of the activity of small molecule inhibitors on Zika virus induced Caspase-3 activity in human astrocytoma cells (AID 1224859). Summed up:
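Caspase activation in ZIKV-infected SNB-19 cells (2 FFU/cell, 6 h) measured by Caspase-Glo 3/7 luminescence after 30 min RT; compound pre-incubated 1 h; normalised to uninfected and infected controls.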

Assay [3] is described as follows: qHTS Screen of the MIPE 4.0 Collection Against Ewings Sarcoma (RDES) (AID 1259252). Also: nearly all actives have a fitted effect of over 35% in size. Also: potency is read from the fitted curve at half-maximal effect. In a few lines:
(§1)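 Measured: ATP luminescence (CellTiter-Glo) 10 min after reagent addition, following 48 h drug treatment. Relative luciferase units converted to percent activity, with no-cell wells as full and DMSO wells as zero inhibition.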

The nature of assay [4]: qHTS Screen of the MIPE 4.0 Collection Against Ewings Sarcoma (EW8) (AID 1259255). Also: nearly all actives have a fitted effect of over 35% in size. Also: potency is read from the fitted curve at half-maximal effect. In a few lines:
as §1

Assay [5] can be described thus: qHTS Screen of the MIPE 4.0 Collection Against Ewings Sarcoma (TC32) (AID 1259256). Also: nearly all actives have a fitted effect of over 45% in size. Also: potency is read from the fitted curve at half-maximal effect. Summed up:
as §1

Assay [6] can be described thus: Identifying Small Molecule Inhibitors of Pancreatic Cancer Stem Cells (A2780, Spheroid) (AID 1259357).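 Also: potency is read from the fitted curve at half-maximal effect; compound exposure lasted 48 h before the ATP luminescence read.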 As to conditions: Potency: A2780 spheroid viability. Summed up: (§2)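 Monolayer and spheroid cultures are compared. Spheroids form over 14 days in stem cell medium on hydrogel-coated low-attachment plates, then are exposed to compound for 48 h before CellTiter-Glo luminescence.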

A short description of assay [7]: Identifying Small Molecule Inhibitors of Pancreatic Cancer Stem Cells (SN12C, Adherent) (AID 1259358).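 Also: cell survival measured after 48 h of compound exposure.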 Also: potency is read from the fitted curve at half-maximal effect. Summed up: (§3)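 After a 4 h attachment period, compounds were pinned into wells and cultures held 48 h under standard incubator conditions. Viability was then measured as CellTiter-Glo luminescence following 10 min at room temperature.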
Assay [8] can be described thus: Identifying Small Molecule Inhibitors of Pancreatic Cancer Stem Cells (SN12C, Spheroid) (AID 1259360). Also: potency is read from the fitted curve at half-maximal effect. The following applies: Potency: SN12C spheroid viability. Summed up: as §2
Assay [9] can be described thus: Identifying Small Molecule Inhibitors of Pancreatic Cancer Stem Cells (A278, Adherent) (AID 1259361).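 Also: viability read after 48 h compound exposure; nearly all actives have a fitted effect of over 35% in size.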 Summed up: as §3
Assay [10] is described as follows: Identifying Small Molecule Inhibitors of Pancreatic Cancer Stem Cells (Panc1, Adherent) (AID 1259362). Also: potency is read from the fitted curve at half-maximal effect. The following applies: Potency: viability. In a few lines: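 Luminescent ATP readout (CellTiter-Glo) quantifies surviving cells after a 48 h drug incubation. Normalization uses DMSO wells as no inhibition and media-only wells as full inhibition; bortezomib served as positive control.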

Assay [11] can be described thus: P-glycoprotein substrates identified in KB-8-5-11 adenocarcinoma cell line, qHTS therapeutic library screen (AID 1346987). Also: nearly all actives have a fitted effect of over 65% in size. Also: potency is read from the fitted curve at half-maximal effect. Summed up: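 KB-8-5-11: colchicine-selected sub-line of KB-3-1 over-expressing P-gp; assay medium lacked colchicine. 72 h drug exposure at 37 degree C, CellTiter-Glo.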
The nature of assay [12]: NS1 protein of Zika virus - qHTS assay to identify small molecule inhibitors in human HEK 293 cells (AID 1347053). Also: nearly all actives have a fitted effect of over 55% in size. Also: potency is read from the fitted curve at half-maximal effect. Summed up:
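HEK 293; 20 h pre-culture, 37 C/5% CO2; cpd 1 h pre-infection; ZIKV MR766, MOI = 0.5, 24 h, 37 C; TR-FRET NS1 readout (two anti-NS1 Abs); norm. to no-virus vs infected.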

The nature of assay [13]: qHTS Screen of the MIPE 4.0 Collection Against Ewings Sarcoma (TC71) (AID 1259253). Also: nearly all actives have a fitted effect of over 40% in size. Also: potency is read from the fitted curve at half-maximal effect. Summed up: as §1
The nature of assay [14]: P-glycoprotein substrates identified in KB-3-1 adenocarcinoma cell line, qHTS therapeutic library screen (AID 1346986). Also: nearly all actives have a fitted effect of over 60% in size.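 Also: potency is read from the fitted curve at half-maximal effect; potency is for cytotoxicity meaning loss of cell viability.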 Summed up:
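KB-3-1 parental cells and P-gp-overexpressing KB-8-5-11 (colchicine omitted during assay) plated at 500 cells/well, dosed in dose-response, incubated 72 h at 37 degree C. CellTiter-Glo luminescence read; KB-8-5-11 also tested with tariquidar.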

Assay [15] in a line: qHTS assay to identify small molecule inhibitors of chordoma cells - UCH-1 (AID 1259355). Also: nearly all actives have a fitted effect of over 55% in size. In a few lines:
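Luminescent ATP read-out (CellTiter-Glo, 30min at room temperature) measured viability of UCH-1 cells exposed for 48hr to test drugs at 15 concentrations, co-dosed with a five-agent combination of auranofin, camptothecin, doxorubicin, rubitecan and topotecan.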

The nature of assay [16]: qHTS assay to identify small molecule inhibitors of chordoma cells - UCH-2 (AID 1259356). Also: series mostly up to about 46 µM.

For the compound `C1=CCOCc2cc(ccc2OCCN2CCCC2)Nc2nccc(n2)-c2cccc(c2)OCC1`, the Potency entry in [1], in [2] and in assay [8] was “inactive” throughout. Further, the Potency in assay [3] was 5.9 µM (active); in assay [4] it was 6.62 µM (active); in [5], 7.43 µM (active); in [6] it was 3.32 µM (active); in [7], 5.26 µM (active); in assay [10], 1.87 µM (active). Also, the Potency in assay [11] is 3.32 µM (active); in assay [12], 4.18 µM (active). In addition, in assay [9], the IC50 (viability decrease) was 2.09 µM (active).
Regarding `O=C(O)c1ccc2c(c1)nc(Nc1cccc(Cl)c1)c1ccncc12`, the Potency result in assay [1] and in assay [2] was “inactive” throughout. In addition, the Potency in assay [3] is 4.18 µM (active); in [13], 4.69 µM (active); in assay [14], 5.8 µM (active); in [11], “inactive and 14.6 µM (active)”. In addition, the IC50 (viability decrease) in assay [9] is 16.6 µM (active).
Turning to `Cc1cnc(Nc2ccc(F)cc2Cl)nc1-c1c[nH]c(C(=O)N[C@H](CO)c2cccc(Cl)c2)c1`, the Potency result in assay [1] and in [2] was “inactive” in each case. In addition, the Potency in assay [3] was 20.9 µM (active); in assay [4] it was 20.9 µM (active); in [5], 23.5 µM (active); in [7] it was 13.2 µM (active); in assay [8], 23.5 µM (active); in assay [10], 18.7 µM (active). Moreover, the Potency in assay [11] is 23.5 µM (active). For the same compound, in assay [9], the IC50 (viability decrease) is 11.8 µM (active).
For `CN1c2cc(O)c(N=NC(N)=O)cc2CC1S(=O)(=O)O` (stereo unspecified), the Potency result in assay [1], in assay [2], in assay [3], in assay [4], in assay [5] and in [15] was “inactive” throughout. In addition, the Potency result in assay [14], in assay [11] and in assay [12] was “inactive” each time. In [16], the result was inactive.
Take `OCc1ccc(-c2ccc(-c3ccc(CO)s3)o2)s1`: the Potency in assay [1] was 26.4 µM (active); in assay [3], 0.0526 µM (active); in assay [13], 26.4 µM (active); in assay [5] it was 18.7 µM (active); in assay [11], “inactive and 3.17 µM (active)”. Further, the Potency result in assay [2] and in assay [12] was “inactive” in each case.
In the case of `CCC[C@H](NC(=O)C(C#N)=Cc1cccc(Br)n1)c1ccccc1`, the Potency result in [1] and in assay [2] was “inactive” each time. For the same compound, the Potency in assay [3] is 7.43 µM (active); in [13] it was 7.43 µM (active); in assay [5] it was 7.43 µM (active); in assay [10], 20.9 µM (active); in assay [11], 18.7 µM (active); in assay [12] it was 14.8 µM (active). Besides, the IC50 (viability decrease) in assay [9] was 26.4 µM (active).
Take `CC(C)=CCCC(C)=CCCC(C)=CCSc1ccccc1C(=O)O`: the Potency entry in assay [1], in assay [2], in assay [7] and in [8] was “inactive” in each case. Also, the Potency in assay [3] is 2.35 µM (active); in assay [13], 2.35 µM (active); in assay [5], 1.87 µM (active); in [11] it was 1.32 µM (active).
For `Cc1cc(Nc2cc(N3CCN(C)CC3)nc(Sc3ccc(NC(=O)C4CC4)cc3)n2)n[nH]1`, the Potency result in [1], in assay [2] and in assay [8] was “inactive” in each case. The Potency in assay [3] was 3.72 µM (active); in [13] it was 6.62 µM (active); in [7], 20.9 µM (active); in assay [14], 0.231 µM (active); in assay [12], 9.35 µM (active).
As to `O=C(O)CO.[NH2-].[NH2-].[Pt+2]`, the Potency result in assay [1], in [2], in assay [3], in assay [13], in assay [15] and in [11] was “inactive” each time. Further, the Potency entry in assay [12] was “inactive”. In addition, the compound was classed as inactive in assay [16].
On to `CN[C@H]1CCc2cc(OC)c(OC)c(OC)c2-c2ccc(OC)c(=O)cc21`, for which the Potency entry in assay [1], in assay [2] and in [5] was “inactive” throughout. Also, the Potency in assay [3] was 0.0021 µM (active); in assay [4], 0.0019 µM (active); in [11], 18.7 nM (active) and 1.16 µM (active); in assay [12], 0.0083 µM (active). Also, the outcome in assay [16] was inactive.
Consider `CCOc1ccccc1OCCNC(C)Cc1ccc(OC)c(S(N)(=O)=O)c1` (stereo unspecified), for which the Potency entry in assay [1], in [2], in [3], in [13], in assay [5] and in assay [14] was “inactive” throughout. The Potency result in assay [11] and in assay [12] was “inactive” throughout.
Take `CC(C)c1nn(-c2c(Cl)cccc2Cl)c2nc(Cc3ccc(OCCO)cc3)[nH]c(=O)c12`: the Potency result in [1] and in [2] was “inactive” throughout. In addition, the Potency in assay [3] was 0.187 µM (active); in assay [13], 0.132 µM (active); in [5] it was 0.105 µM (active); in [11], 118 nM (active) and 103 nM (active); in assay [12] it was 0.166 µM (active).
With `CC(=O)SC[C@@H](C)C(=O)N1CCC[C@H]1C(=O)N[C@@H](Cc1ccccc1)C(=O)O`, the Potency result in assay [1], in [2], in assay [3], in [13], in assay [5] and in [7] was “inactive” throughout. For the same compound, the Potency entry in assay [8], in assay [10], in assay [11] and in assay [12] was “inactive” in each case.
Consider `COc1cc2c(cc1-c1c(C)noc1C)ncc1[nH]c(=O)n([C@H](C)c3ccccn3)c12`, for which the Potency entry in assay [1], in assay [2] and in assay [12] was “inactive” in each case. Moreover, the Potency in assay [3] is 6.62 µM (active); in [13] it was 4.69 µM (active); in [5] it was 4.69 µM (active).
On to `Cc1nc2ccc(CN(C)c3ccc(C(=O)N[C@@H](CCC(=O)O)C(=O)O)s3)cc2c(=O)[nH]1`, for which the Potency result in assay [1], in assay [2], in assay [15] and in assay [12] was “inactive” throughout. Besides, the Potency was 0.0166 µM (active) in assay [3], 0.0264 µM (active) in assay [4] and 0.0332 µM (active) in [5]. Moreover, the outcome in [16] was inactive.
Consider `N#CCNC(=O)c1ccc(-c2ccnc(Nc3ccc(N4CCOCC4)cc3)n2)cc1`, for which the Potency entry in assay [1] and in assay [2] was “inactive” each time. Also, the Potency in [3] is 11.8 µM (active); in assay [4] it was 13.2 µM (active); in [5] it was 16.6 µM (active); in [6], 20.9 µM (active); in assay [14], 3.66 µM (active); in assay [11] it was 8.33 µM (active) and 5.8 µM (active). Further, the IC50 (viability decrease) in [9] is 13.2 µM (active).
`CN1CCC(CNc2ccc3ncc(-c4cccc(OC(F)(F)F)c4)n3n2)CC1`: the Potency entry in assay [1] and in [2] was “inactive” throughout. Moreover, the Potency in assay [3] is 16.6 µM (active); in assay [13], 16.6 µM (active); in assay [5], 13.2 µM (active); in assay [7], 20.9 µM (active); in assay [8], 23.5 µM (active); in assay [14], 20.6 µM (active). Also, the Potency was 13.2 µM (active) and 18.4 µM (active) in assay [11]; 16.6 µM (active) in assay [12]. Besides, in assay [9], the IC50 (viability decrease) was 18.7 µM (active).
